Test results taken from PubChem BioAssay.
Values without a mark were called inactive. The rule behind the calls is not given here.

System: Botulinum neurotoxin type F light chain protease (Clostridium botulinum)
Assay: Clostridium botulinum type F light chain protease inhibitors, microsphere substrate cleavage, validation (AID 588459)
Conditions: multiplex microsphere protease substrate cleavage assay, flow cytometry; at 10 µM; stronger effect = higher value

Structure (SMILES) | inhibition [%]
CC(=O)c1cn(C)c(=O)[nH]c1=O | 2.9
CCOC(=O)[C@H](CCc1ccccc1)N[C@@H](C)C(=O)N1CCC[C@H]1C(=O)O | 3.5
Cn1c(=O)[nH]c(=O)c2c1ncn2CCN1CCOCC1 | 3.5
COCCCN1C(=O)C(=O)/C(=C(/O)c2ccc3c(c2)CC(C)O3)C1c1cccnc1 (configuration not stated) | -3
NS(=O)(=O)c1cc2c(cc1Cl)NC(CSCc1ccccc1)=NS2(=O)=O | -4.8
COc1ccc(-c2[nH]ncc2CN(CCO)Cc2cccs2)c(F)c1 | -1.2
COc1ccc2cc(CCC(C)=O)ccc2c1 | -2.3
COc1cccc2c1OCC1COc3c(c(=O)n(C)c(=O)n3C)C21 (configuration not stated) | 1.5
O[C@H]1COC2C1OC[C@@H]2O (some centres not stated) | -2.3
CCNC(=O)c1sc2cc(C)ccc2c1Cl | 2.4
CC(C)(C)[C@]1(O)CCN2C[C@H]3c4ccccc4CCc4cccc(c43)[C@@H]2C1 | -2.1
Cc1ccc2c(c1C)NC(C(=O)O)C1CC=CC21 (configuration not stated) | -5.3
CC(=O)OCC(=O)[C@@]12OC3(CCCC3)O[C@@H]1C[C@H]1[C@@H]3CCC4=CC(=O)C=C[C@]4(C)[C@@]3(F)[C@@H](O)C[C@@]12C | 0.8
NC(=O)N1c2ccccc2C=Cc2ccccc21 | 1.3
Cc1cccc(N2CCN(C(=S)c3ccccc3)CC2)c1 | 3.3
NNC(=O)c1ccncc1 | 1.1
COc1ccc(-c2cc(=Nc3ccc(C)cc3)c3ccccc3o2)cc1 | -2.2
